Test results from ChEMBL document CHEMBL3433997, “St. Jude Leishmania screening dataset” (2016).

Assays:
Type in all cases: functional
[1] = target: Solute carrier family 2, facilitated glucose transporter member 1 (Homo sapiens) (UniProt P11166); assay: ST_JUDE_LEISH: Cytotoxicity at 2uM final concentration against transgenic Leishmania Mexicana promastigotes LmGLUT1 that are glucose transport deficient and complemented with the human glucose transporter GLUT1. Activity is measured by DNA content using SYBR green in vitro
[2] = target: Hexose transporter 1 (Plasmodium falciparum) (UniProt O97467); assay: ST_JUDE_LEISH: Cytotoxicity at 2uM final concentration against transgenic Leishmania Mexicana promastigotes LmPfHT that are glucose transport deficient and complemented with the Plasmodium falciparum hexose transporter. Activity is measured by DNA content using SYBR green in vitro
[3] = target: Glucose transporter (Leishmania mexicana) (UniProt O61059); assay: ST_JUDE_LEISH: Cytotoxicity at 2uM final concentration against transgenic Leishmania Mexicana promastigotes LmGT2 that are glucose transport deficient and complemented with the L. Mexicana glucose transporter 2. Activity is measured by DNA content using SYBR green in vitro

Solute carrier family 2, facilitated glucose transporter member 1 (Homo sapiens), sequence (P11166 whole entry): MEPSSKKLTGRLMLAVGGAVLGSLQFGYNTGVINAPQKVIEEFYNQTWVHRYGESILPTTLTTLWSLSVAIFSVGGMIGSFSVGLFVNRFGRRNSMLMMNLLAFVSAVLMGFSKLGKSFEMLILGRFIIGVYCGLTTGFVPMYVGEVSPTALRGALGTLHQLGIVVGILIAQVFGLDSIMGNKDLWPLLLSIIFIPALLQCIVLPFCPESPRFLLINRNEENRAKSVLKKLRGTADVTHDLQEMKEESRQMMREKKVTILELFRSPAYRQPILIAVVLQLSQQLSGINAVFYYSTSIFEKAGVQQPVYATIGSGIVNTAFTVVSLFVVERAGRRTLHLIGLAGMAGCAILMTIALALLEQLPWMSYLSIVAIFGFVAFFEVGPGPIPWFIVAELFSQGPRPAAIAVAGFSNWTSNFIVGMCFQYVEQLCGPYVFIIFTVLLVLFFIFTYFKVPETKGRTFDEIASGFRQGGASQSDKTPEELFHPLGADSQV

Row | SMILES | inhibition [1] [%] | inhibition [2] [%] | inhibition [3] [%]
1 | O=C(COc1cccc([N+](=O)[O-])c1)Nc1ccc(-c2nc3ccccc3[nH]2)cc1 | 1.62 | 2.12 | -1.82
2 | CN1CCC(C(=O)Nc2ccc(-c3ccc(-c4nc5cc(C(F)(F)F)ccc5[nH]4)s3)cc2)CC1 | -0.08 | 0.49 | -0.16
3 | O=C(Cn1c(CCc2cccc(F)c2F)nc(=O)c2ccccc21)N(CCCN1CCCC1)Cc1ccc(-c2ccc(C(F)(F)F)cc2)cc1 | 8.01 | 7.63 | 9.22
4 | NCc1cccc(-c2ccc3ccnc(N)c3c2)c1 | 0.01 | 0.05 | 1.2
5 | CCCN(Cc1nnc(-c2cccs2)o1)C(=O)C1COc2ccccc2O1 (configuration not stated) | 1.59 | 3.17 | 1.58
6 | COCc1ccccc1C(=O)NCCOc1cc(C)cc(C)c1 | -0.29 | 0.17 | -0.46
7 | Cc1ccc(Nc2ccnc3cc(-c4nccs4)ccc23)cc1C(O)c1ccccc1 (configuration not stated) | 3.59 | 2.96 | 3.72
8 | CC(C)c1ccc(-c2noc(SCC(=O)N3CCCCC3C)n2)cc1 (configuration not stated) | -2.1 | 1.89 | -2.55
9 | CCNc1cc(C(=O)N[C@@H](Cc2ccccc2)[C@H](O)CNC(C)(C)Cc2ccccc2)cc(N2CCCC2=O)c1 | 3.58 | 0.61 | 0.81
10 | Cc1cc(N[C@@H](Cc2ccccc2)C(=O)NCc2cccc(F)c2)nc(NCCc2ccccc2)n1 | 5.82 | 4.21 | 2.48
11 | Nc1c2c(nc3ccc(NC(=O)CCCCCCc4ccccc4)cc13)CCCC2 | -2.4 | -2.24 | -3.57
12 | OC(CNc1ccnc(Nc2ccccc2)n1)c1ccc(C(F)(F)F)cc1 (configuration not stated) | 5.97 | 5.69 | 1.23
13 | CCCCCCN(CCCCCC)CC(O)c1c(OC)ccc2ccccc12 (configuration not stated) | 3.35 | 5.37 | 5.56
14 | CCOc1cc(C(=O)NC2CC(C)(C)NC(C)(C)C2)ccc1-c1nc2cc(Cl)ccc2[nH]1 | 1.25 | 1.71 | 1.1
15 | Cc1ccc(-n2c(C)cc(C(=O)CN3C(=O)NC(Cc4ccccc4)C3=O)c2C)cc1 (configuration not stated) | 0.81 | -1.87 | 0.55
16 | Clc1cccc(C=NNc2ccnc3cc(Cl)ccc23)c1 | -1.51 | -2.17 | -3.26
17 | COc1cc(NC(=O)c2sc(-c3ccc(Cl)cc3)cc2NC(=O)c2ccncc2)ccc1OCCN1CCCC1 | 7.57 | 3.54 | 0.97

Row | SMILES | inhibition [1] [%] | inhibition [2] [%] | inhibition [3] [%]
18 | Oc1ccc(CCNc2nc(NCCCOc3ccccc3-c3ccc(C(F)(F)F)cc3)nc(N3CCNCC3)n2)cc1 | -0.03 | -1.9 | -0.21
19 | COc1ccc(Nc2nccc(N3CCC(NC(=O)Nc4cccc(OC)c4)C3)n2)cc1 (configuration not stated) | 0.29 | 0.74 | 0.51
20 | CC(C)(CN)c1nc(-c2ccc(Cl)c(O)c2)c(-c2ccncc2)[nH]1 | -2.49 | 0.02 | 1.18
21 | COc1ccc(S(=O)(=O)N2CCC(NS(=O)(=O)c3ccc(F)cc3)CC2)cc1 | 3.51 | 2.07 | 3.69
22 | CC1(C)N=C(N)N=C(N)N1OCc1cc(Cl)c(CON2C(N)=NC(N)=NC2(C)C)cc1Cl | 0.92 | 1 | -2.89
23 | CCCC(C)NC[C@@H](O)[C@H](Cc1ccccc1)NC(=O)c1cc(C2CCCC2)cc(N2CCCCS2(=O)=O)c1 (some centres not stated) | 3.4 | 3.66 | 2.98
24 | O=C(NCc1cccnc1)C(c1cc2ccccc2o1)N1CCN(C(c2ccccc2)c2ccccc2)CC1 (configuration not stated) | 1.36 | 2.1 | 0.65
25 | O=C(/C=C/c1ccc(Cl)c(Cl)c1)NCCCCCN1CCC(NC(=O)c2cc(Cl)ccc2F)CC1 | 2.96 | 1.12 | -0.02
26 | Cc1ccccc1C1CCN(C2CCC(NC(=O)c3cc(-c4ccc(Cl)cc4)cs3)CC2)CC1 (configuration not stated) | 2.23 | 3.13 | -2.52
27 | CN(C)CCCSc1ccccc1NC(=O)C=Cc1ccccc1 | 5.73 | 7.21 | 6.85
28 | COc1ccc(S(=O)(=O)NC2CCN(CCCOc3ccnc4cc(Cl)ccc34)C2)cc1OC (configuration not stated) | 3.41 | 3.81 | 2.88
29 | CC(=O)c1c[nH]c2ccc(/C=C/C(=O)NC3CCC(CCN4CCc5ccc(C#N)cc5CC4)CC3)cc12 (configuration not stated) | 19.5 | 14.9 | 18.9
30 | c1ccc(CN2CCCN(c3ccc4c(c3)CCN(Cc3ccc(-c5ncc[nH]5)cc3)CC4)CC2)cc1 | 2.8 | 3.96 | 0.68
31 | CC(=O)Nc1ccc(CN2CCc3ccc(NS(=O)(=O)c4cccc(OCc5ccc(Cl)cc5)c4)cc3CC2)s1 | 2.65 | -0.08 | 0.54
32 | Cc1cccc2nc(-c3cccc(-c4ccc(NC(=O)NCc5cccc(F)c5)cc4)c3)[nH]c12 | -1.1 | 1.21 | 0.25
33 | CC(C)CCNC(=O)C1Cc2c([nH]c3cc(Br)ccc23)C2(CCN(CCc3ccccc3)CC2)N1 (configuration not stated) | 3.44 | 2.47 | -3.76
34 | O=C(Nc1cccc(CN2CCCN(Cc3ccc(O)cc3)CC2)c1)c1ccc(-c2ccccc2)cc1 | 1.14 | 0.52 | -2.97
